Residue numbers refer to the chain shown, from its start. The full ranking holds about 24,000 sequences; the median of “enrichment r” is about 0.99, and the highest 2% start at about 3.7. The list comes from a sample in which the highest values are over-represented; it also holds similar and randomly drawn sequences.

Sequences and labels used below:
T1: UNK ZnF1-3 (human, UniProt Q9C0B0 31-174)
T1 sequence: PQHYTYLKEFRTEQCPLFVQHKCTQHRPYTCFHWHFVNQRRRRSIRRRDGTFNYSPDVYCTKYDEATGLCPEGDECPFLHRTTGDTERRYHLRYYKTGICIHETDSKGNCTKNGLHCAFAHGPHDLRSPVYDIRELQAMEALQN

B1: chr9:127920631:127920632:-_ENSG00000119414_ENST00000456642|hu_mus|motif|central (ssRNA)
RNA: GGGAGUUCUACAGUCCGACGAUCAAUACGGUCAGGCCACUUAGCCUUUAGUGCAAGAAGAUAAGUGAAGGUCUCCAAACGGUAGUAACCUCUGUCUACAAAAUCACCCAUAAAUAUGUAGUUUGUGUCAGGAACCUGACCUCCCAACAGAGGAUUGAGCAUCA
B2: chr7:140404665:140404666:+_ENSG00000090266_ENST00000247866|hu_hu|hu_hu_hu_mus_False|1_1 (ssRNA)
RNA: GGGAGUUCUACAGUCCGACGAUCUGCUCCUACUCGUCCAGAGAGUUUACAGUGUCAGUCCUCGUCAUCAGGAGGGAUUCCCAGUUCUUCAUCUGUCCACUGUGAAGGAUCUGGAUAUGAAAAGUGACCCAGCACAGCUUCUGACAACAGAGGAUUGAGCAUCA
B3: chr7:109302599:109302600:-_ENSMUSG00000063550_ENSMUST00000070165|mus_mus|FALSE|FALSE (ssRNA)
RNA: GGGAGUUCUACAGUCCGACGAUCAGAGUCAUCUUCUCCAUCCUGCUGAUUGUUCUCAUCAACAGGUUUGCUCAGGAAGCUAAAUCUUUCUCCAUUUUCUGGAUACUCAGAGGGUGAAGCUAGAUCUUCUGAAUCAUGAUUAACCAACAGAGGAUUGAGCAUCA
B4: chr8:26227902:26227903:+_ENSG00000221914_ENST00000315985|hu_hu|motif|central (ssRNA)
RNA: GGGAGUUCUACAGUCCGACGAUCGGAAUGCCAACCCUAAUUCACUUUGUCUUGAAAUAUAUACAGAUUGUUUGUAGUAGCGGCGGCAAUGAUAUUUUCCUUGGGGUGCCAGGCUGUGUGAAGGAUUUUCUUAUUGAAGUCUAGCAACAGAGGAUUGAGCAUCA
B5: 16983635_16983755_221_5pUTR_ENSMUSG00000063358_ENSMUST00000069107|mouse|control|control (ssRNA)
RNA: GGGAGUUCUACAGUCCGACGAUCGACCAUCUCCGGGCCCGCCGCCGCCGCCGCCGCCAUGUUGGCUGCACAGCCGCCGCCGCCGCCGCCGCCGCCGCGUUCGGUUCGACGCUUCGCGGCUGCCGCUCGACUUAUGCUGCGCUUCAACAGAGGAUUGAGCAUCA
B6: chr3:179287964:179287965:+_ENSG00000136518_ENST00000429709|hu_hu|hu_hu_hu_mus_True|18_18 (ssRNA)
RNA: GGGAGUUCUACAGUCCGACGAUCCUUGAGUGGUGAGAUGGCCUCCAUGUUCUCCCUGGGCACGCGGAGGGCAUUGGUGUCUAUGUAGUAGGUGGGCCCGCCCUGCUUGCCUUUGUCGCCAUCUAUUUCCAUCAUUGUACUUCCCAACAGAGGAUUGAGCAUCA
B7: chr5:171327072:171327073:-_ENSG00000072803_ENST00000265094|hu_hu|FALSE|FALSE (ssRNA)
RNA: GGGAGUUCUACAGUCCGACGAUCUACCAGCUCUGCUGCACACAGAGACCUGGCAUCCAGGUACGAAAGAAUGUUUUCUGCUAUGUGAUCUAAGCCUUGCUCUGGUAAAGCGGUAAUAAAGUCCCGCUGCAACAUGGGCUUCAGCAACAGAGGAUUGAGCAUCA
B8: 97033003_97034721_1993_CDS_ENSG00000121152_ENST00000240423|human|control|control (ssRNA)
RNA: GGGAGUUCUACAGUCCGACGAUCCCUGUGGUUUGCCUCUGCAUCUGCCUCCUUUCCGGAGAGCGCUGUCAGCAGACUCCACAUGCUCUGCUUCAGUUUCUUCAUGUCCAUCUUUUUGGCAGUCUUGGCAUAGUGAAUUUCAAUCAACAGAGGAUUGAGCAUCA
B9: chr2:151796264:151796265:-_ENSMUSG00000027459_ENSMUST00000062047|mus_mus|motif|central (ssRNA)
RNA: GGGAGUUCUACAGUCCGACGAUCUGUUCGGCUGGCCUCAGAUGGGGACACAGGACUAUCACACAAGUUGAUGAGGCUGCGGAGGAUGUCGAGGUCCAGUUGGGGCCGGCGGCCAGAACAGGGCAGGACUCGGCGACUGGGUGUCAACAGAGGAUUGAGCAUCA
B10: chr17:38438176:38438177:+_ENSG00000171475_ENST00000323571|hu_mus|FALSE|FALSE (ssRNA)
RNA: GGGAGUUCUACAGUCCGACGAUCCCCCCUGACCAUGUAGCUAGGGACUGAGAGUCACAGGGAAGGGAAAGCUUACACCUGGAAUGUGAAGAAUCUGAUUUACAGCUGAUGGCAGGUUGGGUUUCCAGAAGGGCAGACAGCGCACAACAGAGGAUUGAGCAUCA
B11: chrX:71549762:71549763:+_ENSMUSG00000019087_ENSMUST00000019231|mus_mus|mus_mus_mus_hu_False|8_18 (ssRNA)
RNA: GGGAGUUCUACAGUCCGACGAUCAAACCCGUGUACUUCUUAUUGUUAGCACAACAUCACCAGAAAACGAUAACGACAGCCAAGCAGGACAGACAGUUAAGUAGUACUUCCACACUCCGCAAAUUCAAGGAACCUCAAACCUUACAACAGAGGAUUGAGCAUCA
B12: chr2:125499325:125499326:+_ENSMUSG00000091337_ENSMUST00000164756|mus_mus|FALSE|FALSE (ssRNA)
RNA: GGGAGUUCUACAGUCCGACGAUCGAGCUCUUCGGUCAGUCGAUUGACAACCAUCAGCGAAAACAGCUCUUCGAUAAAAGCUAGCUGGUCGAAAGGGCUCUUCUCACACCGCGCCUGAAAGCCGCCAUCCAGGGCAUCUCCGGCCAACAGAGGAUUGAGCAUCA
B13: chr1:163116941:163116942:-_ENSG00000143248_ENST00000313961|hu_mus|FALSE|FALSE (ssRNA)
RNA: GGGAGUUCUACAGUCCGACGAUCACAAAGCAGUCAGAAAGAACCAAAAAAAAGAAAAAAAAAAGAAAAAGAAAAAAGUGAGGGCUCUUAGACAACAGAUCCACAUAACCAAACUAACAUGAGCGAAAGAGUUAGCAACACAGCCAACAGAGGAUUGAGCAUCA
B14: chr14:76904430:76904431:+_ENSMUSG00000022010_ENSMUST00000022587|mus_mus|mus_mus_mus_hu_True|8_98 (ssRNA)
RNA: GGGAGUUCUACAGUCCGACGAUCUGCAGCCAAAAACAGAGAGAGGGAAAAAAAGAGGGAACACCAGCAGCCUUGUAUAAGCUAGAUAAAAUCUUCUGGCUUUCCGCAGCCCAGGGAGAAACAGAAAUGGUGCUGGCUAAUUUACAACAGAGGAUUGAGCAUCA
B15: chr14:76904430:76904431:+_ENSMUSG00000022010_ENSMUST00000022587|mus_mus|mus_mus_mus_hu_True|58_98 (ssRNA)
RNA: B14 RNA with U77C, G80A, U127A, G128C, U130G, G131C, C132A, U133G, G134C, G135C
B16: chr6:144948378:144948379:-_ENSMUSG00000030268_ENSMUST00000111742|mus_mus|FALSE|FALSE (ssRNA)
RNA: GGGAGUUCUACAGUCCGACGAUCAGGGAACACCAGGCCAGCAGGGCUGCAUGGGGAGCCCAAAUCUGCCCCAAUUAGAAACAAACAAACAAAAAAAAAACAACCAAAACAAAAAACAAAAGAACCUCACCAGCAAAAGAAACACAACAGAGGAUUGAGCAUCA

The test has as its target T1, UNK ZnF1-3. Put plainly: nsRBNS (natural sequence RNA bind-n-seq); RBNS binding buffer (assumed for nsRBNS): 25 mM Tris pH 7.5, 150 mM KCl, 3 mM MgCl2, 0.01% Triton X-100, 500 ug/ml BSA, 20 U/ml SUPERase-In, 4 C; UNK is unkempt and MSI1 is Musashi-1; names of the RNAs are library labels; protein concentration not given here; high values mean tight binding.
Regarding B1, the binding signal amounted to 0.995 enrichment R.
As for B2, the figure is 1.35 enrichment R.
In the case of B3 it was 0.565 enrichment R; in that of B4, 1.11 enrichment R.
As for B5, the figure is 0.486 enrichment R; as for B6, 0.497 enrichment R.
In turn, B7 had a binding signal of 1.05 enrichment R.
As for B8, the figure is 0.375 enrichment R.
As for B9, the figure is 0.777 enrichment R; as for B10, 1.6 enrichment R.
In the case of B11 it was 1.46 enrichment R.
Consider B12, for which the binding signal turned out to be 1.3 enrichment R.
In the case of B13 it was 10.6 enrichment R; in that of B14, 3.33 enrichment R.
Take B15: the binding signal is 3.56 enrichment R.
As for B16, the figure is 7.87 enrichment R.

These data come from paper PMC12136788.
